In the library only some 31% were active in any assay of this set; here they are far more common.
CYP2C9 inhib – blocks human cytochrome P450 2C9; CYP2C9 Supersomes, luciferin-H conversion, luminescence; 20% of 96,000 active; inhibition, % at 5 µM; P11712;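 active = blocking of liver enzyme CYP2C9 beyond about 50% at 5 µM, limit read from the data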
Target sequence (P11712 whole entry, looked up): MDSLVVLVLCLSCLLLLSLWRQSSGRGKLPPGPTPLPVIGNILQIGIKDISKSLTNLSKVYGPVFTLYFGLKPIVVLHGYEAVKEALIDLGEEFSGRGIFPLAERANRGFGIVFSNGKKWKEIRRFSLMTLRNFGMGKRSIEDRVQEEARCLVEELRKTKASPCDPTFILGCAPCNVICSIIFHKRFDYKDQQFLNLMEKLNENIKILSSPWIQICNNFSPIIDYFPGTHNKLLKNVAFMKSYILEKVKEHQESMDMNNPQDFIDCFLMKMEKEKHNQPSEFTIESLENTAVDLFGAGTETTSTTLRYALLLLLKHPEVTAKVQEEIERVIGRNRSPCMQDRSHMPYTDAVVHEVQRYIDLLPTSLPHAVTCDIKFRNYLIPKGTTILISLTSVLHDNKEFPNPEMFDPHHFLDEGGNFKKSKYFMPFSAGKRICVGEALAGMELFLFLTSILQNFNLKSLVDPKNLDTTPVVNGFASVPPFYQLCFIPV
CYP2C19 act – increases human CYP2C19 enzyme activity; AID 1025; recombinant CYP2C19, luciferin-H EGE luminescence; hits give high values; 0 = fully inhibited enzyme, 1 = untreated enzyme; activation factor at 5 µM; P33261; 96,000 tested, under 10 active;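 active = activation factor of at least 2 at 5 µM in the primary screen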;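 note: 0 = wells with 2.5 mM tranylcypromine and 1 = vehicle-only wells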
CYP2C9 act – CYP2C9 (human) activation; recombinant CYP2C9, luciferin-H conversion, luminescence; hits give high values; factor 1 = untreated enzyme, 0 = blocked; 1.4% of 96,000 active; activation factor at 5 µM; P11712;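 active = activation factor of 2 or more for CYP2C9 at a 5 µM dose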;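 note: 0 = sulfaphenazole-blocked wells and 1 = vehicle-only wells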
CYP2C19 inh – blocks human cytochrome P450 2C19; P33261; inhibition, % at 5 µM; CYP2C19 Supersomes, luciferin-H EGE luminescence, 30 min; AID 778; 21% of 96,000 active;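 active = CYP2C19 inhibition above a set limit at 5 µM in the primary screen, cut at about 50% in these data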;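 note: plate controls were negative control wells for no effect and 2.5 mM tranylcypromine positive control for full effect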
* = called active by the depositor.

Screening Cc1cc(Cl)c(S(=O)(=O)N2CCCCCC2)cc1OCC(=O)NC1CCCCC1 returned CYP2C9 inhib 89*, CYP2C19 act 0.1, CYP2C9 act 0.1 and CYP2C19 inh 90*.
`O=C(COc1ccccc1)NNc1c2ccccc2nc2ccccc12` gave CYP2C9 inhib -222, CYP2C19 act 0.8, CYP2C9 act 3.2* and CYP2C19 inh 15.
COc1ccc(-n2c(SCCC(=O)O)nnc2-c2ccncc2)cc1 was read as CYP2C9 inhib 35, CYP2C19 act 0.8, CYP2C9 act 0.7 and CYP2C19 inh 24.
O=C(Cc1ccccc1)Nc1c2c(nn1-c1cccc(Cl)c1)CS(=O)(=O)C2 was read as CYP2C9 inhib 24, CYP2C19 act 0.4, CYP2C9 act 0.8 and CYP2C19 inh 55*.
Screening COc1ccc(C(=O)CSc2nnc(CNc3ccc(C)cc3C)n2Cc2ccco2)cc1 returned CYP2C9 inhib 57*, CYP2C19 act 0.1, CYP2C9 act 0.4 and CYP2C19 inh 88*.
Screening O=C(Nc1ccc(F)c(F)c1)c1ccc(F)c(S(=O)(=O)N2CCOCC2)c1 returned CYP2C9 inhib 16, CYP2C19 act 1, CYP2C9 act 0.8 and CYP2C19 inh 0.
Screening Cc1cc(N2CCN(c3ccccc3)CC2)nc(-c2ccccc2O)n1 returned CYP2C9 inhib 7, CYP2C19 act 1, CYP2C9 act 0.9 and CYP2C19 inh 4.
Screening COC(=O)c1sccc1NC(=O)CN(C)NS(=O)(=O)c1ccc([N+](=O)[O-])cc1 returned CYP2C9 inhib 12, CYP2C19 act 1, CYP2C9 act 0.9 and CYP2C19 inh 2.
Cc1ccc(OC(=O)CCc2c(C)nc3ncnn3c2C)cc1 was read as CYP2C9 inhib 10, CYP2C19 act 0.4, CYP2C9 act 0.9 and CYP2C19 inh 56*.
C=CCn1c(SCC(=O)N(C)C2CCS(=O)(=O)C2)nnc1-c1ccncc1 (stereo not given) was read as CYP2C9 inhib -11, CYP2C19 act 1, CYP2C9 act 1.1 and CYP2C19 inh -5.
For C=CCn1c(O)c(CN2CCOCC2)c(C)c(C#N)c1=O the results were CYP2C9 inhib 8, CYP2C19 act 1, CYP2C9 act 0.9 and CYP2C19 inh -1.
`CCOc1ccc(C(=O)N2CCCN(C(=O)c3ccc(OCC)cc3)CC2)cc1` gave CYP2C9 inhib 61*, CYP2C19 act 0.7, CYP2C9 act 0.4 and CYP2C19 inh 30.
Screening CC1CCCCN1c1nnc(NC(=O)c2cc(-c3ccc(Br)cc3)on2)s1 (stereo not given) returned CYP2C9 inhib 62*, CYP2C19 act 0.8, CYP2C9 act 0.4 and CYP2C19 inh 16.
CCCCN1c2cc(C)c(O)cc2C(C(=O)OCC)C1C (stereo not given) was read as CYP2C9 inhib 50, CYP2C19 act 0.4, CYP2C9 act 0.5 and CYP2C19 inh 59*.
Screening COc1cccc(NS(=O)(=O)c2c(C)cc(C)cc2C)c1 returned CYP2C9 inhib 58*, CYP2C19 act 0, CYP2C9 act 0.4 and CYP2C19 inh 100*.
Cc1ccc(S(=O)(=O)NC(=O)CSc2nc3ccccc3s2)cc1 was read as CYP2C9 inhib 34, CYP2C19 act 1, CYP2C9 act 0.7 and CYP2C19 inh 2.
COc1ccccc1/C=C/C=N/N1CCN(Cc2cccc3ccccc23)CC1 was read as CYP2C9 inhib -6, CYP2C19 act 0.9, CYP2C9 act 1.1 and CYP2C19 inh 6.
For CC(C)(C)CC(=O)N1CCC(c2nc3c(nnn3Cc3c(F)cccc3Cl)c(=O)[nH]2)CC1 the results were CYP2C9 inhib 82*, CYP2C19 act 0.5, CYP2C9 act 0.2 and CYP2C19 inh 52*.
`CCOc1ccc(OCC)c(NS(=O)(=O)c2ccc3c(c2)n(C)c(=O)c(=O)n3C)c1` gave CYP2C9 inhib 13, CYP2C19 act 0.9, CYP2C9 act 0.9 and CYP2C19 inh 15.
For COCCC(=O)N(Cc1ccc2c(c1)OCO2)C(C(=O)NC1CCCCC1)c1ccncc1 (stereo not given) the results were CYP2C9 inhib 39, CYP2C19 act 0.5, CYP2C9 act 0.6 and CYP2C19 inh 48.
Screening CCOC(=O)N1CCN(C(=O)CCn2c(=S)[nH]c3cc(OCC)c(OCC)cc3c2=O)CC1 returned CYP2C9 inhib 24, CYP2C19 act 0.9, CYP2C9 act 0.8 and CYP2C19 inh 7.
CC1=C(C(=O)Nc2ccccc2)C(c2ccco2)n2ncnc2N1 (stereo not given) was read as CYP2C9 inhib -6, CYP2C19 act 1.1, CYP2C9 act 1.1 and CYP2C19 inh -10.
Screening CC(=O)c1cccc(NC(=O)c2ccc(Br)o2)c1 returned CYP2C9 inhib 28, CYP2C19 act 0.5, CYP2C9 act 0.7 and CYP2C19 inh 47.
CCC(C)(C)n1nnnc1C(c1cc2ccc(OC)cc2[nH]c1=O)N1CCN(C2CCCCC2)CC1 (stereo not given) was read as CYP2C9 inhib 6, CYP2C19 act 1, CYP2C9 act 0.9 and CYP2C19 inh -3.
`CCOC(=O)C1CN(S(=O)(=O)c2ccccc2)c2cc(S(=O)(=O)CC)ccc2O1` (stereo not given) gave CYP2C9 inhib 30, CYP2C19 act 0.6, CYP2C9 act 0.7 and CYP2C19 inh 36.
`Cc1occc1-c1nnc(SCC(=O)NC(=O)NC(C)C)n1N` gave CYP2C9 inhib -6, CYP2C19 act 1, CYP2C9 act 1.1 and CYP2C19 inh 1.
For O=S(CCc1ccncc1)Cc1ccccc1 (stereo not given) the results were CYP2C9 inhib 53*, CYP2C19 act 0.2, CYP2C9 act 0.5 and CYP2C19 inh 85*.
`CCOCCn1c(N(C)Cc2ccccc2)nc2c1c(=O)[nH]c(=O)n2C` gave CYP2C9 inhib 26, CYP2C19 act 0.8, CYP2C9 act 0.7 and CYP2C19 inh 22.
For Cn1c(SCC(=O)c2ccc(F)cc2)nnc1-c1ccccc1N the results were CYP2C9 inhib 0, CYP2C19 act 0.2, CYP2C9 act 1 and CYP2C19 inh 75*.
Cc1cccc(NS(=O)(=O)c2ccc3c(c2)OCCO3)c1 was read as CYP2C9 inhib 18, CYP2C19 act 0, CYP2C9 act 0.8 and CYP2C19 inh 100*.
For CCCCCCn1c(N2CCC(C)CC2)nc2c1c(=O)[nH]c(=O)n2C the results were CYP2C9 inhib 41, CYP2C19 act 0.8, CYP2C9 act 0.6 and CYP2C19 inh 20.
Screening O=C(c1cnn2ccccc12)N1CCN(C2CCCCC2)CC1 returned CYP2C9 inhib -5, CYP2C19 act 0.5, CYP2C9 act 1.1 and CYP2C19 inh 50.
CCOc1ccc(-c2nc(S(=O)(=O)c3ccccc3)c(NCc3cccnc3)o2)cc1 was read as CYP2C9 inhib 24, CYP2C19 act 0.6, CYP2C9 act 0.8 and CYP2C19 inh 41.
For CCOC(=O)C1=C(C)NC(=O)NC1c1cc(Br)c(O)c(OC)c1 (stereo not given) the results were CYP2C9 inhib 64*, CYP2C19 act 0.6, CYP2C9 act 0.4 and CYP2C19 inh 40.
Clc1ccc(-c2nn3c(-c4ccccc4)nnc3s2)cc1 was read as CYP2C9 inhib 40, CYP2C19 act 0.2, CYP2C9 act 0.6 and CYP2C19 inh 81*.

Source: PubChem
